# Measured values: PubChem BioAssay (NCI)
# This is part of a sample that, as a whole, favours compounds with a hit. Of some 79,000 tested, about 15% had one in any assay. A number with no mark means an inactive call. The source made the active and inactive calls. No stated cut-off is given here; in the data, active means growth inhibition above about 70%; inactive means the rest.
# Assays:
# [1] = NCI Yeast Anticancer Drug Screen. Data for the rad52 strain (AID 147);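 further: 0% = growth of vehicle-treated control cultures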; conditions: S. cerevisiae rad52 mutant growth inhibition, hits give high values
# How it was run: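 Yeast strain carrying a DNA damage repair alteration was exposed to test compounds. Growth inhibition was measured relative to vehicle-treated controls.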
# [2] = NCI Yeast Anticancer Drug Screen. Data for the wt1 strain (AID 149);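 further: 0% = growth of vehicle-treated wt1 cultures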; conditions: S. cerevisiae wt1 strain (SPY 50644) growth inhibition, hits give high values
# How it was run: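 Compounds are added to wt1 yeast cultures. Growth is then measured. Inhibition is expressed relative to vehicle-treated controls.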
# [3] = NCI Yeast Anticancer Drug Screen. Data for the rad50EPP+ strain (AID 151);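 further: 0% = growth of vehicle-treated control cultures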; conditions: S. cerevisiae rad50 mutant strain, hits give high values
# How it was run: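 Yeast strain carrying rad50 alteration (rad50EPP+) exposed to compounds; growth inhibition measured relative to vehicle-treated controls.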
# [4] = NCI Yeast Anticancer Drug Screen. Data for the rad50 strain (AID 155);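 further: 0% = growth of vehicle-only cultures of the same strain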; conditions: S. cerevisiae rad50 strain growth inhibition, hits give high values
# How it was run: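 Inhibition values express reduced yeast growth in compound-treated cultures relative to vehicle-treated controls.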
# [5] = NCI Yeast Anticancer Drug Screen. Data for the mec2-1 strain (AID 157); conditions: S. cerevisiae mec2-1 strain, hits give high values
# How it was run: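 mec2-1 yeast strain, carrying an alteration in DNA damage repair or cell cycle control, was exposed to compounds; growth inhibition was measured relative to vehicle-treated controls.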
# [6] = NCI Yeast Anticancer Drug Screen. Data for the rad14 strain (AID 159);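 further: 0% = growth of vehicle-treated control cultures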; conditions: S. cerevisiae rad14 strain growth inhibition, hits give high values
# How it was run: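 A mutant yeast strain defective in DNA damage repair is treated with compound; inhibition of its growth is scored against untreated, vehicle-exposed cultures.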
# [7] = NCI Yeast Anticancer Drug Screen. Data for the sgs1 mgt1 strain (AID 161);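 further: 0% = growth of cultures given vehicle only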; conditions: S. cerevisiae sgs1 mgt1 strain, hits give high values
# How it was run: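 Compounds are added to genetically altered yeast, and growth is compared with cultures given vehicle alone to give percent inhibition.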
# [8] = NCI Yeast Anticancer Drug Screen. Data for the CLN2oe strain (AID 163);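 further: 0% = growth of vehicle-only control cultures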; conditions: S. cerevisiae CLN2oe strain, hits give high values
# How it was run: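 Yeast cells carrying a defined cell-cycle control alteration were exposed to test compounds. Growth inhibition was scored against vehicle-treated control cultures.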
# [9] = NCI Yeast Anticancer Drug Screen. Data for the cln2 rad14 strain (AID 165);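 further: 0% = growth equal to vehicle treated cultures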; conditions: S. cerevisiae cln2 rad14 strain, hits give high values
# How it was run: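 Yeast carrying cln2 and rad14 alterations (cell cycle control and DNA damage repair) were exposed to compounds. Growth inhibition was measured against vehicle-treated controls.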
# [10] = NCI Yeast Anticancer Drug Screen. Data for the bub3 strain (AID 167); conditions: S. cerevisiae bub3 mutant strain, hits give high values
# How it was run: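 Steps: expose the mutant yeast strain to compound; grow alongside vehicle-treated cultures; measure growth; express inhibition against the vehicle cultures.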
# [11] = NCI Yeast Anticancer Drug Screen. Data for the wt2 strain (AID 169);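 further: 0% = growth of vehicle-treated yeast cultures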; conditions: S. cerevisiae wt2 strain growth inhibition, hits give high values
# How it was run: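 Yeast cells were exposed to test compounds, and growth inhibition was measured relative to vehicle-treated controls.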
# [12] = NCI Yeast Anticancer Drug Screen. Data for the mlh1 strain (AID 171);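 further: 0% = growth of vehicle-treated control cultures of the same strain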; conditions: S. cerevisiae mlh1 strain growth inhibition, hits give high values
# How it was run: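 Yeast carrying a defined genetic alteration in DNA damage repair or cell cycle control were exposed to test compounds. Growth inhibition was measured relative to vehicle-treated controls.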
# [13] = NCI Yeast Anticancer Drug Screen. Data for the sgs1 strain (AID 173);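 further: 0% = growth of vehicle-only control cultures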; conditions: S. cerevisiae sgs1 mutant, hits give high values
# How it was run: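 Yeast mutant strains carrying defined defects in DNA damage repair or cell cycle control were exposed to test compounds. Growth inhibition was scored against vehicle-treated controls.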
# [14] = NCI Yeast Anticancer Drug Screen. Data for the mlh1 rad18 strain (AID 175); conditions: S. cerevisiae mlh1 rad18 strain growth inhibition, hits give high values
# How it was run: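 Growth inhibition of the yeast strain was measured after compound exposure and expressed relative to vehicle-treated controls. The strain carries defined defects in DNA damage repair.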
# [15] = NCI Yeast Anticancer Drug Screen. Data for the rad18 strain (AID 177); conditions: S. cerevisiae rad18 mutant growth inhibition, hits give high values
# How it was run: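 Yeast carrying a defined DNA damage repair alteration were exposed to compounds. Growth inhibition was expressed relative to vehicle-treated controls.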
# [16] = NCI Yeast Anticancer Drug Screen. Data for the mgt1 strain (AID 153); conditions: S. cerevisiae mgt1 mutant growth inhibition, hits give high values
# How it was run: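 Yeast mgt1 strain (DNA repair/cell-cycle alteration panel) exposed to compounds; growth inhibition measured relative to vehicle-treated controls.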
# [17] = at 5.0 µM (retest, dose inferred, filed as 0.5)
# [18] = at 50.0 µM (retest, dose inferred, filed as 5.0)
smiles,measurement,setting,value
CN=C(N)N/N=C/c1ccc2c(c1)Cc1ccccc1-2,growth inhibition,[1]; at 1.2 µM,6%
same,growth inhibition,[1]; at 3.7 µM,19%
same,growth inhibition,[1]; at 11.0 µM,20%
same,growth inhibition,[1]; at 33.0 µM,31%
same,growth inhibition,[1]; at 100.0 µM,94% (active)
same,growth inhibition,[2]; at 1.2 µM,0%
same,growth inhibition,[2]; at 3.7 µM,17%
same,growth inhibition,[2]; at 11.0 µM,4%
same,growth inhibition,[2]; at 33.0 µM,8%
same,growth inhibition,[2]; at 100.0 µM,44%
same,growth inhibition,[3]; at 1.2 µM,-6%
same,growth inhibition,[3]; at 3.7 µM,12%
same,growth inhibition,[3]; at 11.0 µM,23%
same,growth inhibition,[3]; at 33.0 µM,32%
same,growth inhibition,[3]; at 100.0 µM,97% (active)
same,growth inhibition,[4]; at 1.2 µM,-7%
same,growth inhibition,[4]; at 3.7 µM,-9%
same,growth inhibition,[4]; [17],10%
same,growth inhibition,[4]; at 11.0 µM,-12%
same,growth inhibition,[4]; at 33.0 µM,-2%
same,growth inhibition,[4]; [18],64%
same,growth inhibition,[4]; at 50.0 µM,72.8% (active)
same,growth inhibition,[4]; at 100.0 µM,92% (active)
same,growth inhibition,[5]; at 1.2 µM,9%
same,growth inhibition,[5]; at 3.7 µM,-4%
same,growth inhibition,[5]; [17],6%
same,growth inhibition,[5]; at 11.0 µM,-5%
same,growth inhibition,[5]; at 33.0 µM,-13%
same,growth inhibition,[5]; [18],92% (active)
same,growth inhibition,[5]; at 50.0 µM,23.1%
same,growth inhibition,[5]; at 100.0 µM,60%
same,growth inhibition,[6]; at 1.2 µM,-1%
same,growth inhibition,[6]; at 3.7 µM,-14%
same,growth inhibition,[6]; at 11.0 µM,-21%
same,growth inhibition,[6]; at 33.0 µM,-16%
same,growth inhibition,[6]; at 100.0 µM,88% (active)
same,growth inhibition,[7]; [17],24%
same,growth inhibition,[7]; [18],83% (active)
same,growth inhibition,[7]; at 50.0 µM,30.2%
same,growth inhibition,[8]; at 1.2 µM,-90%
same,growth inhibition,[8]; at 3.7 µM,-34%
same,growth inhibition,[8]; at 11.0 µM,-16%
same,growth inhibition,[8]; at 33.0 µM,-5%
same,growth inhibition,[8]; at 100.0 µM,80% (active)
same,growth inhibition,[9]; [17],-5%
same,growth inhibition,[9]; [18],27%
same,growth inhibition,[9]; at 50.0 µM,19.8%
same,growth inhibition,[10]; at 1.2 µM,-15%
same,growth inhibition,[10]; at 3.7 µM,-4%
same,growth inhibition,[10]; [17],30%
same,growth inhibition,[10]; at 11.0 µM,-8%
same,growth inhibition,[10]; at 33.0 µM,3%
same,growth inhibition,[10]; [18],100% (active)
same,growth inhibition,[10]; at 50.0 µM,22.4%
same,growth inhibition,[10]; at 100.0 µM,73% (active)
same,growth inhibition,[11]; at 1.2 µM,-44%
same,growth inhibition,[11]; at 3.7 µM,-17%
same,growth inhibition,[11]; at 11.0 µM,-15%
same,growth inhibition,[11]; at 33.0 µM,34%
same,growth inhibition,[11]; at 100.0 µM,98% (active)
same,growth inhibition,[12]; at 1.2 µM,-24%
same,growth inhibition,[12]; at 3.7 µM,-18%
same,growth inhibition,[12]; at 11.0 µM,-17%
same,growth inhibition,[12]; at 33.0 µM,-10%
same,growth inhibition,[12]; at 100.0 µM,91% (active)
same,growth inhibition,[13]; at 1.2 µM,12%
same,growth inhibition,[13]; at 3.7 µM,35%
same,growth inhibition,[13]; at 11.0 µM,50%
same,growth inhibition,[13]; at 33.0 µM,58%
same,growth inhibition,[13]; at 100.0 µM,93% (active)
same,growth inhibition,[14]; [17],42%
same,growth inhibition,[14]; [18],85% (active)
same,growth inhibition,[14]; at 50.0 µM,81.2% (active)
same,growth inhibition,[15]; at 1.2 µM,-5%
same,growth inhibition,[15]; at 3.7 µM,-15%
same,growth inhibition,[15]; at 11.0 µM,-12%
same,growth inhibition,[15]; at 33.0 µM,1%
same,growth inhibition,[15]; at 100.0 µM,90% (active)
Cc1nn(-c2cc(Cl)ccc2[N+](=O)[O-])c(C)c1Cl,growth inhibition,[1]; at 1.2 µM,1%
same,growth inhibition,[1]; at 3.7 µM,3%
same,growth inhibition,[1]; at 11.0 µM,2%
same,growth inhibition,[1]; at 33.0 µM,3%
same,growth inhibition,[1]; at 100.0 µM,2%
same,growth inhibition,[2]; at 1.2 µM,-1%
same,growth inhibition,[2]; at 3.7 µM,-1%
same,growth inhibition,[2]; at 11.0 µM,1%
same,growth inhibition,[2]; at 33.0 µM,-1%
same,growth inhibition,[2]; at 100.0 µM,2%
same,growth inhibition,[3]; at 1.2 µM,4%
same,growth inhibition,[3]; at 3.7 µM,8%
same,growth inhibition,[3]; at 11.0 µM,14%
same,growth inhibition,[3]; at 33.0 µM,19%
same,growth inhibition,[3]; at 100.0 µM,10%
same,growth inhibition,[16]; at 1.2 µM,-2%
same,growth inhibition,[16]; at 3.7 µM,-2%
same,growth inhibition,[16]; at 11.0 µM,4%
same,growth inhibition,[16]; at 33.0 µM,-8%
same,growth inhibition,[16]; at 100.0 µM,7%
same,growth inhibition,[4]; at 1.2 µM,0%
same,growth inhibition,[4]; at 3.7 µM,1%
same,growth inhibition,[4]; [17],-20%
same,growth inhibition,[4]; at 11.0 µM,-16%
same,growth inhibition,[4]; at 33.0 µM,2%
same,growth inhibition,[4]; [18],-9%
same,growth inhibition,[4]; at 50.0 µM,50%
same,growth inhibition,[4]; at 100.0 µM,2%
same,growth inhibition,[5]; at 1.2 µM,7%
same,growth inhibition,[5]; at 3.7 µM,0%
same,growth inhibition,[5]; [17],-7%
same,growth inhibition,[5]; at 11.0 µM,3%
same,growth inhibition,[5]; at 33.0 µM,2%
same,growth inhibition,[5]; [18],-18%
same,growth inhibition,[5]; at 50.0 µM,54.1%
same,growth inhibition,[5]; at 100.0 µM,4%
same,growth inhibition,[8]; at 1.2 µM,1%
same,growth inhibition,[8]; at 3.7 µM,2%
same,growth inhibition,[8]; at 11.0 µM,-2%
same,growth inhibition,[8]; at 33.0 µM,4%
same,growth inhibition,[8]; at 100.0 µM,5%
same,growth inhibition,[9]; [17],39%
same,growth inhibition,[9]; [18],4%
same,growth inhibition,[9]; at 50.0 µM,26.1%
same,growth inhibition,[10]; at 1.2 µM,1%
same,growth inhibition,[10]; at 3.7 µM,7%
same,growth inhibition,[10]; [17],-6%
same,growth inhibition,[10]; at 11.0 µM,20%
same,growth inhibition,[10]; at 33.0 µM,24%
same,growth inhibition,[10]; [18],-6%
same,growth inhibition,[10]; at 50.0 µM,64.2%
same,growth inhibition,[10]; at 100.0 µM,16%
same,growth inhibition,[11]; at 1.2 µM,0%
same,growth inhibition,[11]; at 3.7 µM,-1%
same,growth inhibition,[11]; at 11.0 µM,-1%
same,growth inhibition,[11]; at 33.0 µM,-1%
same,growth inhibition,[11]; at 100.0 µM,0%
same,growth inhibition,[12]; at 1.2 µM,0%
same,growth inhibition,[12]; at 3.7 µM,2%
same,growth inhibition,[12]; at 11.0 µM,3%
